The source made the active and inactive calls. How the source made its calls: active means hit-call score of the fitted dose curve at least 0.9, where 1 is the maximum; inactive means score below 0.9.
Key:
[1] = CEETOX_H295R_PROG: CeeTox H295R High-throughput Steroidogenesis Assay for Progesterone (PROG) (AID 2283442); details: actives raise or lower the signal;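 on AC50: human H295R adrenal cells primed with 10 µM forskolin before dosing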
How it was run: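 Measured analyte is progesterone secreted by H295R cells at 48 h of chemical treatment, following 10 uM forskolin priming. Quantitation used HPLC-MS/MS against a 7-point standard curve; cytotoxicity was checked by MTT absorbance.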

[2] = read-out: Tumor necrosis factor receptor superfamily member 6 (Homo sapiens) (UniProt P25445); experiment: LTEA_HepaRG_FAS: Life Technologies and Expression Analysis (LTEA) Assay for Fas cell surface death receptor (FAS) using HepaRG (AID 2283447); details: mRNA level, 48 h; actives raise or lower the signal
How it was run: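 Differentiated HepaRG cells in serum-free induction medium were exposed 48 h to 8 half-log concentrations up to 100 uM in 0.5% DMSO, in duplicate. FAS mRNA was measured by qRT-PCR normalised to ACTB, GAPDH and POLR2A; bidirectional fit versus DMSO.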

[3] = read-out: Fatty acid synthase (Homo sapiens) (UniProt P49327); experiment: LTEA_HepaRG_FASN: Life Technologies and Expression Analysis (LTEA) Assay for Fatty Acid Synthase (FASN) using HepaRG (AID 2283448); details: mRNA level, 48 h; actives raise or lower the signal
How it was run: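 Differentiated human HepaRG cells were exposed for 48 h in serum-free induction medium to eight half-log concentrations up to 100 uM in 0.5% DMSO, in duplicate. FASN mRNA was quantified by TaqMan qRT-PCR, normalized to ACTB/GAPDH/POLR2A, and fitted bidirectionally against DMSO.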

[4] = read-out: Cyclin D2 (CCND2), CCND2 (gene 894); experiment: LTEA_HepaRG_CCND2: Life Technologies and Expression Analysis (LTEA) Assay for Cyclin D2 (CCND2) using HepaRG (AID 2283449); details: mRNA level, 48 h; actives raise or lower the signal;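 further: CCND2 transcript measured by TaqMan qRT-PCR and normalised to three housekeeping genes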
How it was run: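 Chemicals in 0.5% DMSO, eight half-log concentrations from 100 uM top, were applied in duplicate for 48 h to human HepaRG cells in serum-free induction medium. CCND2 mRNA by TaqMan qRT-PCR, normalised to ACTB/GAPDH/POLR2A; bidirectional fit versus DMSO.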

[5] = read-out: Cyclin Dependent Kinase Inhibitor 1A (CDKN1A), CDKN1A (gene 1026); experiment: LTEA_HepaRG_CDKN1A: Life Technologies and Expression Analysis (LTEA) Assay for Cyclin Dependent Kinase Inhibitor 1A (CDKN1A) using HepaRG (AID 2283450); details: mRNA level, 48 h; actives raise or lower the signal
How it was run: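 Gain or loss of CDKN1A transcript is scored by bidirectional fitting against 0.5% DMSO vehicle. Human HepaRG cultures receive chemicals for 48 h across an 8-point series peaking at 100 uM; expression comes from qRT-PCR.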

[6] = read-out: flavin-containing dimethylaniline monooxygenases 3 (FMO3), FMO3 (gene 2328); experiment: LTEA_HepaRG_FMO3: Life Technologies and Expression Analysis (LTEA) Assay for flavin-containing dimethylaniline monooxygenases 3 (FMO3) using HepaRG (AID 2283453); details: mRNA level, 48 h; actives raise or lower the signal
How it was run: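 HepaRG, 48 h exposure, 8-pt half-log series from 100 uM, 0.5% DMSO vehicle, duplicates; FMO3 transcript by Fluidigm TaqMan qRT-PCR, housekeeping-normalized; gain/loss fit vs DMSO.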

[7] = read-out: Cytochrome P450 (CYP1A1), CYP1A1 (gene 1543); experiment: LTEA_HepaRG_CYP1A1: Life Technologies and Expression Analysis (LTEA) Assay for Cytochrome P450 (CYP1A1) using HepaRG (AID 2283454); details: mRNA level, 48 h; actives raise or lower the signal
How it was run: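 Using HepaRG cultures with 0.5% DMSO as vehicle, eight-concentration exposures (max 100 uM) lasted 48 h. Transcript levels were measured by TaqMan qRT-PCR and normalized to ACTB, GAPDH and POLR2A.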

[8] = read-out: CFLAR gene, CFLAR (gene 8837); experiment: LTEA_HepaRG_CFLAR: Life Technologies and Expression Analysis (LTEA) Assay for CFLAR gene using HepaRG (AID 2283455); details: mRNA level, 48 h; actives raise or lower the signal
How it was run: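 Differentiated HepaRG cells in serum-free induction medium were exposed 48 h in duplicate to eight half-log concentrations up to 100 uM in 0.5% DMSO; mRNA measured by TaqMan qRT-PCR, normalized to ACTB, GAPDH, POLR2A; bidirectional fitting versus DMSO.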

[9] = read-out: Forkhead box O1 (FOXO1), FOXO1 (gene 2308); experiment: LTEA_HepaRG_FOXO1: Life Technologies and Expression Analysis (LTEA) Assay for Forkhead box O1 (FOXO1) using HepaRG (AID 2283456); details: mRNA level, 48 h; actives raise or lower the signal
How it was run: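 Differentiated HepaRG cells, in serum-free induction medium with 0.5% DMSO, exposed 48 h in duplicate to 8-point half-log series from 100 uM. FOXO1 mRNA measured by TaqMan qRT-PCR, normalized to ACTB, GAPDH, POLR2A; bidirectional fit versus DMSO.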

[10] = read-out: growth arrest and DNA damage 45 (GADD45A), GADD45A (gene 1647); experiment: LTEA_HepaRG_GADD45A: Life Technologies and Expression Analysis (LTEA) Assay for growth arrest and DNA damage 45 (GADD45A) using HepaRG (AID 2283458); details: mRNA level, 48 h; actives raise or lower the signal
How it was run: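 Differentiated HepaRG cells were exposed in duplicate for 48 h in serum-free induction medium to 8-point half-log concentrations up to 100 uM in 0.5% DMSO. GADD45A mRNA was measured by TaqMan qRT-PCR, normalized to ACTB, GAPDH and POLR2A, with bidirectional fitting versus DMSO.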

[11] = read-out: Forkhead box O3 (FOXO3), FOXO3 (gene 2309); experiment: LTEA_HepaRG_FOXO3: Life Technologies and Expression Analysis (LTEA) Assay for Forkhead box O3 (FOXO3) using HepaRG (AID 2283459); details: mRNA level, 48 h; actives raise or lower the signal
How it was run: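 Differentiated human HepaRG cells, 48 h post-plating, exposed in duplicate for 48 h in serum-free induction medium; 8-point half-log series from 100 uM in 0.5% DMSO. FOXO3 mRNA by TaqMan qRT-PCR, normalized to ACTB/GAPDH/POLR2A; bidirectional fit versus DMSO.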

[12] = read-out: ABC Transporter (ABCB1), ABCB1 (gene 5243); experiment: LTEA_HepaRG_ABCB1: Life Technologies and Expression Analysis (LTEA) Assay for ABC Transporter (ABCB1) using HepaRG (AID 2283460); details: mRNA level, 48 h; actives raise or lower the signal
How it was run: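 HepaRG cells exposed in duplicate for 48 h in serum-free induction medium to eight half-log concentrations up to 100 uM in 0.5% DMSO. ABCB1 mRNA quantified by qRT-PCR, normalised to ACTB, GAPDH and POLR2A; fitted bidirectionally versus DMSO.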

[13] = read-out: growth arrest and DNA damage 45 (GADD45B), GADD45B (gene 4616); experiment: LTEA_HepaRG_GADD45B: Life Technologies and Expression Analysis (LTEA) Assay for growth arrest and DNA damage 45 (GADD45B) using HepaRG (AID 2283461); details: mRNA level, 48 h; actives raise or lower the signal
How it was run: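 Human HepaRG monolayers receive chemicals for 48 h at eight half-log concentrations, highest 100 uM, in 0.5% DMSO. Expression is measured by TaqMan qRT-PCR and normalized to ACTB, GAPDH and POLR2A.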

[14] = read-out: ABC Transporter (ABCC3), ABCC3 (gene 8714); experiment: LTEA_HepaRG_ABCC3: Life Technologies and Expression Analysis (LTEA) Assay for ABC Transporter (ABCC3) using HepaRG (AID 2283462); details: mRNA level, 48 h; actives raise or lower the signal
How it was run: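 Transcriptional change of ABCC3 in HepaRG after 48 h treatment, determined by qRT-PCR normalized to endogenous controls. Concentrations spanned eight half-log steps to 100 uM in 0.5% DMSO.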

[15] = read-out: ABC Transporter (ABCB11), ABCB11 (gene 8647); experiment: LTEA_HepaRG_ABCB11: Life Technologies and Expression Analysis (LTEA) Assay for ABC Transporter (ABCB11) using HepaRG (AID 2283463); details: mRNA level, 48 h; actives raise or lower the signal
How it was run: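 Differentiated human HepaRG cells in serum-free induction medium, dosed in duplicate for 48 h. Eight-point half-log series from 100 uM in 0.5% DMSO; ABCB11 mRNA by qRT-PCR, normalized to ACTB, GAPDH, POLR2A, fitted bidirectionally versus DMSO.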

[16] = read-out: ABC Transporter (ABCC2), ABCC2 (gene 1244); experiment: LTEA_HepaRG_ABCC2: Life Technologies and Expression Analysis (LTEA) Assay for ABC Transporter (ABCC2) using HepaRG (AID 2283464); details: mRNA level, 48 h; actives raise or lower the signal
How it was run: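 After plating and 48 h culture, HepaRG medium is replaced with serum-free induction medium and chemicals are added (8 concentrations, max 100 uM, 0.5% DMSO) for 48 h. Total RNA then undergoes qRT-PCR for ABCC2 with housekeeping normalization.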

[17] = read-out: Broad substrate specificity ATP-binding cassette transporter ABCG2 (Homo sapiens) (UniProt Q9UNQ0); experiment: LTEA_HepaRG_ABCG2: Life Technologies and Expression Analysis (LTEA) Assay for ABC Transporter (ABCG2) using HepaRG (AID 2283465); details: mRNA level, 48 h; actives raise or lower the signal
How it was run: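 Differentiated HepaRG cells were exposed for 48 h in serum-free induction medium to 8 half-log concentrations, top 100 uM, in 0.5% DMSO. ABCG2 mRNA was measured by qRT-PCR, normalized to ACTB, GAPDH and POLR2A, with bidirectional fitting versus DMSO.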

[18] = read-out: ATP-citrate lyase (ACLY), ACLY (gene 47); experiment: LTEA_HepaRG_ACLY: Life Technologies and Expression Analysis (LTEA) Assay for ATP-citrate lyase (ACLY) using HepaRG (AID 2283466); details: mRNA level, 48 h; actives raise or lower the signal
How it was run: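 Differentiated HepaRG cells exposed 48 h in serum-free induction medium to eight half-log concentrations up to 100 uM in 0.5% DMSO, duplicates. Transcript measured by Fluidigm TaqMan qRT-PCR, normalized to ACTB, GAPDH, POLR2A; bidirectional fit versus DMSO.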

[19] = CEETOX_H295R_ESTRONE: CeeTox H295R High-throughput Steroidogenesis Assay for Estrone (AID 2283441); details: actives raise or lower the signal;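 further: estrone secreted into medium measured by LC-MS/MS after dansyl derivatization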
How it was run: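 H295R cells; 48 h forskolin (10 uM) prestimulation; 48 h compound exposure, 0.1% DMSO final. Medium estrone: MTBE extraction, dansyl derivatization, HPLC-MS/MS. Bidirectional fit vs DMSO.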

Measured: AC50

Sequence of Fatty acid synthase (Homo sapiens) (P49327 whole entry, looked up): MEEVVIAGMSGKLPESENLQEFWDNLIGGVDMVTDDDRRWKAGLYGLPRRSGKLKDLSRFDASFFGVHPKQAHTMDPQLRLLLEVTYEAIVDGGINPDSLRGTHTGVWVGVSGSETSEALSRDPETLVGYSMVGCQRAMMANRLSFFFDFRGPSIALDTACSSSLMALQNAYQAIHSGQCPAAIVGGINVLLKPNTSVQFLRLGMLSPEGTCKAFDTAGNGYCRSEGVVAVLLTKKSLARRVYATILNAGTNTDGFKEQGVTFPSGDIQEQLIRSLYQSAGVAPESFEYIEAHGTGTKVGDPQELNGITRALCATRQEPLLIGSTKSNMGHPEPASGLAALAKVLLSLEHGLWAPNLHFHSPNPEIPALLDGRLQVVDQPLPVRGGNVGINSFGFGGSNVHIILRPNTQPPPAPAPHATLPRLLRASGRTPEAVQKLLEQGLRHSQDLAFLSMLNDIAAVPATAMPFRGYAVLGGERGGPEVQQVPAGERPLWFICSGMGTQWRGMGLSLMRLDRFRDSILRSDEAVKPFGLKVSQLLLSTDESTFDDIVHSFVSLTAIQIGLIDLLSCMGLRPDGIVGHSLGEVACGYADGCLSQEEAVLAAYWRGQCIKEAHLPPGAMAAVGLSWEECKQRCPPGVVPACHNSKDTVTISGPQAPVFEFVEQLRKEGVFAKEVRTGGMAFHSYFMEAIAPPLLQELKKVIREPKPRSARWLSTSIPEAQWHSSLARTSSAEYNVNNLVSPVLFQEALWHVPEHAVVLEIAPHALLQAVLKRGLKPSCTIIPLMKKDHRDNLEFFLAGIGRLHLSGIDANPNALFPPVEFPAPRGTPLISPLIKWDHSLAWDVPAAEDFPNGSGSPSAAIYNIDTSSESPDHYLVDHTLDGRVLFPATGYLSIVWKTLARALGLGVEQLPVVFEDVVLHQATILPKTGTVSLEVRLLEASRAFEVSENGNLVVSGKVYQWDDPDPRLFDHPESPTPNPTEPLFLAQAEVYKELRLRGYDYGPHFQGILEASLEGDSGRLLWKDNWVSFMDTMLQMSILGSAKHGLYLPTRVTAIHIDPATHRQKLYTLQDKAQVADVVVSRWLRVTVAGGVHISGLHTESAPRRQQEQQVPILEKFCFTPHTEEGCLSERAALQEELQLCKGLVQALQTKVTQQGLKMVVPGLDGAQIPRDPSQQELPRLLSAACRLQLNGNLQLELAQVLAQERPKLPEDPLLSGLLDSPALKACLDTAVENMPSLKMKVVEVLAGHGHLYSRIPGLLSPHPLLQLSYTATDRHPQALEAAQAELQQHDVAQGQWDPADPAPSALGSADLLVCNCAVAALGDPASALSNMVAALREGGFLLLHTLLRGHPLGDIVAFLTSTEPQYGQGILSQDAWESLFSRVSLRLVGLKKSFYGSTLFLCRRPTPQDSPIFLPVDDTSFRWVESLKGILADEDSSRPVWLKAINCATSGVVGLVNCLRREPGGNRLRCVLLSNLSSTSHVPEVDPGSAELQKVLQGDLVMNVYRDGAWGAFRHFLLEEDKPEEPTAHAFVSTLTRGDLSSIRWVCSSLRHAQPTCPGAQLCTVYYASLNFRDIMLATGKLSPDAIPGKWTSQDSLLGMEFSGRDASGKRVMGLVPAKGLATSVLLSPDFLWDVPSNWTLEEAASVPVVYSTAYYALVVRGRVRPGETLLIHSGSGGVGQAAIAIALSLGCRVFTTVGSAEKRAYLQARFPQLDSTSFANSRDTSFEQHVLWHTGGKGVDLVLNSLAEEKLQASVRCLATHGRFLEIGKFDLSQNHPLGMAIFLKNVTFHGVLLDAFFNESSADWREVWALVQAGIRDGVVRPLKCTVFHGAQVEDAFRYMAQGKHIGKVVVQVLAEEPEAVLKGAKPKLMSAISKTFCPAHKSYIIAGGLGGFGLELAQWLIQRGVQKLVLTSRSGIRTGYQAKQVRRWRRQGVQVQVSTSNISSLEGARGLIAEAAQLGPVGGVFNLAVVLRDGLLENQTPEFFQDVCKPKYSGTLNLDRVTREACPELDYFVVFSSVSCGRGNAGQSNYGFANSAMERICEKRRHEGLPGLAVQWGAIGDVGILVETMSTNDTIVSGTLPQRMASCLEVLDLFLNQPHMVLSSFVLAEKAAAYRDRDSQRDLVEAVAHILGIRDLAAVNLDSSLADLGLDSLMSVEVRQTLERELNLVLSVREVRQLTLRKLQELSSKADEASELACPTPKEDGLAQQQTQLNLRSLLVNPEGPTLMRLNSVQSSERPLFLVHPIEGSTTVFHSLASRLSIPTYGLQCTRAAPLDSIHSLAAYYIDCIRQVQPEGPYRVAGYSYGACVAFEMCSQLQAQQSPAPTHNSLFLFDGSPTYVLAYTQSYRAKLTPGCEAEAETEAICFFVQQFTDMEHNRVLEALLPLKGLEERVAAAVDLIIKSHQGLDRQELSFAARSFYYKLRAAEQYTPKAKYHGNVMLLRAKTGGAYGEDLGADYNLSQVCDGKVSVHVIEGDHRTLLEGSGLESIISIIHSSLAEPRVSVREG
Sequence of Broad substrate specificity ATP-binding cassette transporter ABCG2 (Homo sapiens) (Q9UNQ0 whole entry, looked up): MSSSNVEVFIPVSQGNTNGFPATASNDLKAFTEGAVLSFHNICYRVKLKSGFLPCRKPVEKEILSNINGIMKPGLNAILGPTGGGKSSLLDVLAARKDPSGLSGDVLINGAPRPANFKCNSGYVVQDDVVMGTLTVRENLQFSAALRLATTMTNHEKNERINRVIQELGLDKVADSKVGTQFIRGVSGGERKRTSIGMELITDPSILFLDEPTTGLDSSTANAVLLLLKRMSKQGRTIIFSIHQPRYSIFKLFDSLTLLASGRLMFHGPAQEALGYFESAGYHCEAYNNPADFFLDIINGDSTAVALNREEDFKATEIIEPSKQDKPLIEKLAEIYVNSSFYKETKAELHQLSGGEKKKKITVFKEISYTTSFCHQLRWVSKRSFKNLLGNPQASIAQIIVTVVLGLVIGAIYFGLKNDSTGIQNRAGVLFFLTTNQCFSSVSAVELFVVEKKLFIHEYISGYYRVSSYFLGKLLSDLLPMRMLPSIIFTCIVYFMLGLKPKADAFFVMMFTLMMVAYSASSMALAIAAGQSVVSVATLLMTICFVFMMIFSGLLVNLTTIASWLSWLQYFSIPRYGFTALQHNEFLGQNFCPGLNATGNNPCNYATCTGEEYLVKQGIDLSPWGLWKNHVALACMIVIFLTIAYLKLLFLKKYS

CC(C)(C)c1ccccc1O
active: [7] 50 µM
not listed: [19]
inactive: all other assays above

O=C(N[C@H]1CN2CCC1CC2)c1ccc2c(c1)OCCO2
not listed: [1] | [19]
inactive: all other assays above

CCCSP(=S)(OCC)Oc1ccc(SC)cc1 (stereo not drawn)
active: [1] 6.35 µM
inactive: [19]

CC(C)=CC1C(C(=O)OCc2cccc(Oc3ccccc3)c2)C1(C)C (stereo not drawn)
inactive: [19]
active: [1] 25.8 µM

CC(C)O.CC(C)O.OCCN(CCO)CCO.OCCN(CCO)CCO.[Ti]
not listed: [1] | [19]
inactive: all other assays above

OCCN(CCO)CCO
active: [7] 73.2 µM
not listed: [1] | [19]
inactive: all other assays above

Reference: PubChem BioAssay (EPA / NIEHS)
